# Source: PubChem BioAssay AID540256 (National Center for Advancing Translational Sciences (NCATS), 2011)
# About 3,700 (1.2%) of roughly 300,000 compounds were called active. About 20% were inconclusive and are not listed. The call rests on the fitted dose curve; tested in HEK293 cells. For the sample, actives were picked, then their nearest neighbours and some compounds at random.
# Test: qHTS for Inhibitors of binding or entry into cells for Lassa Virus; further: nearly all actives have a fitted effect of over 50% in size
# Conditions: Lassa virus pseudotype entry inhibition, cell reporter; series mostly up to 37.9 µM; activity change, negative = inhibition: at the top concentration
# On the % scale 0 is the no-effect control and ±100 the full control effect; potency means the concentration at half of the fitted maximal effect.
Structure (SMILES),"activity change, negative = inhibition",Potency
COc1cc(C(=O)N2CCN(c3ccc(Nc4ccc(C)cc4)nn3)CC2)cc(OC)c1OC,-25.3% [at 46.1 µM] (inactive),–
O=C(NC1CC1)c1ccc(-c2ccccc2)cc1,17.2% (inactive),–
CC(C)(CO)CNC(=O)c1ccc2[nH]c(O)c(N=Nc3ccc(S(N)(=O)=O)cc3)c2c1,–,1.58 µM (active)
CCOc1ccc(C(=O)CCC(=O)Nc2ccncc2)cc1,-5.97% (inactive),–
O=C(C1CC(=O)N(C2CCCC2)C1)N1CCN(c2cccc(C(F)(F)F)c2)CC1 (configuration not stated),0.458% (inactive),–
CCOc1ccc(NC(=O)CCc2c(C)nn(-c3ccc(N4CCCC4)nn3)c2C)cc1,3.23% [at 46.1 µM] (inactive),–
Cc1cccn2c(=O)c(/C=C3\SC(=S)N(CC(C)C)C3=O)c(NCCCOC(C)C)nc12,3.06% (inactive),–
c1ccc2c(c1)[I+]c1ccccc1-2,–,0.259 µM (active)
CN(N)c1nc(N2CCCC2)nc(N2CCCC2)n1,3.32% (inactive),–
O=C(Nc1cccc(S(=O)(=O)N2CCOCC2)c1)C12CC3CC(CC(C3)C1)C2,0.293% [at 46.1 µM] (inactive),–
Cc1c(NC(=O)C(C)OC(=O)c2c3c(nc4ccccc24)CCC(C)C3)c(=O)n(-c2ccccc2)n1C (configuration not stated),9.02% (inactive),–
C=CCNC(=O)c1ccc(C)c(Br)c1,-4.34% (inactive),–
Cc1c[n+]([O-])ccc1[N+](=O)[O-],7.49% [at 46.1 µM] (inactive),–
OC(COc1ccccc1)Cn1cc(Br)cn1 (configuration not stated),-20.5% (inactive),–
Cc1cc(S(=O)(=O)N2CCOCC2)ccc1OCC(=O)N1CCOCC1,-0.783% (inactive),–
O=C(Cc1ccc([N+](=O)[O-])cc1)NCCc1ccc2c(c1)OCO2,-1.52% (inactive),–
CC(C)CC(=O)NC(=S)NCc1ccccc1,-2.95% (inactive),–
CCCOc1ccc(C(=O)CCC(=O)OC(C)C(=O)Nc2ccc(NC(C)=O)cc2)cc1 (configuration not stated),5.75% [at 46.1 µM] (inactive),–
CCOc1ccc(NC(=O)COC(=O)C2CCC(=O)N2)c([N+](=O)[O-])c1 (configuration not stated),19.8% (inactive),–
CCOC(=O)C1=C(NC(=S)NC(=O)c2ccccc2)c2ccccc2CC1(C)C,–,1.41 µM (active)
N#C/C(=C\c1ccc(O)c(O)c1)C(=O)NCc1ccccc1,1.83% (inactive),–
Fc1ccccc1OCCCCn1cncn1,19.3% (inactive),–
Cc1cc(C)c(S(=O)(=O)NCC(c2ccc3c(c2)OCO3)N2CCOCC2)c(C)c1 (configuration not stated),-16.8% (inactive),–
Oc1ccc(Cl)cc1/C=N/c1nc2ccccc2[nH]1,-23.6% [at 14.3 µM] (inactive),–
COc1ccc(-c2csc3ncnc(N4CCN(S(=O)(=O)c5ccccc5C#N)CC4)c23)cc1,-7.67% (inactive),–
Cc1cc(C)c(C=NNc2nc3c([nH]2)c(=O)n(C)c(=O)n3C)c(C)c1,-2.72% [at 46.1 µM] (inactive),–

Structure (SMILES),"activity change, negative = inhibition",Potency
NC(=O)c1ccccc1N(Cc1ccccc1)S(=O)(=O)c1ccccc1,-13.9% [at 46.1 µM] (inactive),–
c1ccc2c(c1)OC1OC2Oc2ccccc21,2.34% [at 46.1 µM] (inactive),–
O=c1[nH]c(N2CCN(Cc3ccc4c(c3)OCO4)CC2)nc2c1CCCC2,-1.39% [at 46.1 µM] (inactive),–
COc1ccc(C)cc1Nc1nc(C)nc2c1oc1ccccc12,-17.2% (inactive),–
O=C(Nc1ccccc1)c1ccc2c(c1)OCCCO2,–,3.16 µM (active)
CCN(c1ccccc1)S(=O)(=O)c1ccc(C(=O)Nc2nccs2)cc1,-16.5% (inactive),–
Cc1ccc(C(=O)NC(C)c2ccccc2)cc1Br (configuration not stated),–,11.6 µM (active)
COc1cccc(C(=O)OCc2cc(=O)oc3c(C)c(C)ccc23)c1OC,1.76% (inactive),–
O=C(CN1C(=O)c2ccccc2S1(=O)=O)N1CCc2ccccc21,–,0.259 µM (active)
CCCC=Cc1ccc(CN2C(C(C)C)C(=O)N(Cc3cn(CC4CCCCC4)nn3)CCS2(=O)=O)cc1 (configuration not stated),–,25 µM (active)
COC(=O)c1sccc1NC(=O)CC1C(=O)NCCN1C(=O)Nc1ccc(F)cc1F (configuration not stated),8.52% [at 46.1 µM] (inactive),–
Cc1nnc(SCC(=O)N2c3ccccc3C(C)(c3ccc(Cl)cc3)CC2(C)C)s1 (configuration not stated),–,10 µM (active)
CCNC(=O)CCc1nc(-c2ccc(C(C)(C)C)cc2)no1,–,11.2 µM (active)
C[C@]12CCC(=O)C=C1C=CC1C2CC[C@@]2(C)C1CC[C@@]21CCC(=O)O1 (some centres not stated),7.55% [at 46.1 µM] (inactive),–
Cc1nn(-c2ccccc2)c(C)c1C(=O)OCC(=O)NC(=O)NC1CCCCC1,-23% (inactive),–
COc1ccc(C2=NOC3(CC(=O)N(c4ccc(C)cc4)C3=O)C2)cc1 (configuration not stated),5.87% (inactive),–
CCC(=O)/C(=C(/O)c1ccccc1)c1nc2ccccc2[nH]1,-7.18% [at 46.1 µM] (inactive),–
Cc1cc(C)c(-c2n[nH]c3c2C(c2ccccc2F)N(CCO)C3=O)c(O)c1 (configuration not stated),-14.4% [at 46.1 µM] (inactive),–
O=C1C2C3C=CC(C3)C2C(=O)N1c1ncc([N+](=O)[O-])s1 (configuration not stated),4.2% [at 46.1 µM] (inactive),–
CC1CCN(c2ccc(-c3ccc(NC(=O)c4ccco4)cc3)nn2)CC1,13.7% (inactive),–
Cc1ccc(-n2c(/C=C/c3cccc(C(F)(F)F)c3)nc3ccccc3c2=O)cc1,22.9% [at 46.1 µM] (inactive),–
CC(C)c1ccc(C=NNc2ccc([N+](=O)[O-])cn2)cc1,-28.7% [at 46.1 µM] (inactive),–
O=C(Nc1ccc2ccccc2c1)Nc1ccc2snnc2c1,–,12.6 µM (active)
Cc1ccc2nc(CNC(=O)c3ccccc3)[nH]c2c1,8.7% [at 46.1 µM] (inactive),–
O=C(c1ccc(F)cc1)N1CCC(C(=O)N2CCN(S(=O)(=O)c3ccccc3Br)CC2)CC1,-18.6% (inactive),–
CCN1CCC(N(Cc2ccc(F)cc2)C(=O)Nc2cc(C)ccc2C)CC1,-4.1% [at 46.1 µM] (inactive),–
